According to PubChem BioAssay:
Several values for one entry are separate records, joined by “and”; a condition that tells them apart may be missing. Equal values may be shown once.

Key:
[1] = test system: Human papillomavirus type 1a protein E7 (residues 44-93); assay: small molecules binding HPV E7 44-93 – biochemical, small-molecule microarray, residues 44-93, 635 nm fluorescence, primary screen (AID 1108); settings: fluorescence 635 nm, higher = more signal;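 further: E7 fragment applied at 1 µg/mL in TBST for 1 h at 4 C; score combines spot fluorescence with its signal to noise ratio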
[2] = hepatitis C replication reporter changes, two-sided – Huh7 cells, luciferase reporter, HCV replication inhibitor project, primary screen (AID 1109); settings: Huh7 HCV replicon luciferase reporter, 48 h; higher = more signal;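 further: huh7 hepatoma cells harbouring a luciferase neomycin HCV replicon reporter; luciferase luminescence as measure of HCV replicon replication; test concentration not given here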
[3] = target: Left-right determination factor 2 (Homo sapiens) (UniProt O00292); assay: small molecules binding LEFTY2 protein – biochemical, small-molecule microarray, 635 nm fluorescence scan, primary screen (AID 1110); settings: higher = more signal
Sequence of Left-right determination factor 2 (Homo sapiens) (O00292 whole entry, looked up): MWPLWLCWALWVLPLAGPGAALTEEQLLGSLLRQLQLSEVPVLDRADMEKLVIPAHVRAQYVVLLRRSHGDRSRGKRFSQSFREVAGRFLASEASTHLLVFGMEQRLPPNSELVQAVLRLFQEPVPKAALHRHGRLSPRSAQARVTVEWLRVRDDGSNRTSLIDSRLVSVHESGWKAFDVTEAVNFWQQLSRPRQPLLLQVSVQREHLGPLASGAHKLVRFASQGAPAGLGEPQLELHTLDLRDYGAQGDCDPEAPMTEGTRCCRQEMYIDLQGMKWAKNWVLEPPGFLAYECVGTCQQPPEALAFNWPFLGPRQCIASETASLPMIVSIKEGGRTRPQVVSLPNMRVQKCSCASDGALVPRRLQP

[4] = target: Calmodulin-1 (Homo sapiens) (UniProt P0DP23); assay: small molecules binding calmodulin-1 with EGTA – biochemical, small-molecule microarray, Cy5-labelled CALM1, profiling panel (AID 1111); settings: Cy5-CALM1 binding fluorescence, higher = more signal;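 further: labelled calmodulin applied in Tris saline Tween buffer holding calcium plus EGTA and DTT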
[5] = target: Calmodulin-1 (Homo sapiens) (UniProt P0DP23); assay: small molecules binding Ca-loaded calmodulin-1 – biochemical, small-molecule microarray, Cy5-labelled CALM1, plus calcium, artefact control for SMM control-protein annotation, profiling panel (AID 1112); settings: Cy5-CALM1 binding fluorescence, higher = more signal;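 further: score merges spot fluorescence with signal to noise from triplicate slides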
[6] = probe aWnt5a binding to arrayed compounds – biochemical, biotinylated probe, 635/667 nm fluorescence, primary screen (AID 1113); settings: small-molecule microarray, higher = more signal;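 further: score merges 667 nm fluorescence intensity with signal-to-noise per printed feature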
[7] = probe aShh binding to arrayed compounds – biochemical, biotinylated probe, 635/667 nm fluorescence, primary screen (AID 1114); settings: small-molecule microarray, higher = more signal;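 further: probe is biotin-labelled aShh protein from a stem cell growth factor screen; measures binding of labelled protein to compounds printed on the slide; score merges feature fluorescence at 667 nm with signal-to-noise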
[8] = probe aNog binding to arrayed compounds – biochemical, biotinylated probe, 635/667 nm fluorescence, primary screen (AID 1115); settings: small-molecule microarray, higher = more signal;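 further: probe is biotinylated aNog protein used at 0.15 µg/mL for 1 h at 4 C; z-score combines 667 nm fluorescence of each spot with its signal to noise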
[9] = target: Torsin-1A-interacting protein 1 (Homo sapiens) (UniProt Q5JTV8); assay: compound microarray binding of lysate hLAP1 – cell lysate, small-molecule microarray, COS7 lysate, 635/667 nm fluorescence, primary screen (AID 1116); settings: 635 nm fluorescence, higher = more signal
Sequence of Torsin-1A-interacting protein 1 (Homo sapiens) (Q5JTV8 whole entry, looked up): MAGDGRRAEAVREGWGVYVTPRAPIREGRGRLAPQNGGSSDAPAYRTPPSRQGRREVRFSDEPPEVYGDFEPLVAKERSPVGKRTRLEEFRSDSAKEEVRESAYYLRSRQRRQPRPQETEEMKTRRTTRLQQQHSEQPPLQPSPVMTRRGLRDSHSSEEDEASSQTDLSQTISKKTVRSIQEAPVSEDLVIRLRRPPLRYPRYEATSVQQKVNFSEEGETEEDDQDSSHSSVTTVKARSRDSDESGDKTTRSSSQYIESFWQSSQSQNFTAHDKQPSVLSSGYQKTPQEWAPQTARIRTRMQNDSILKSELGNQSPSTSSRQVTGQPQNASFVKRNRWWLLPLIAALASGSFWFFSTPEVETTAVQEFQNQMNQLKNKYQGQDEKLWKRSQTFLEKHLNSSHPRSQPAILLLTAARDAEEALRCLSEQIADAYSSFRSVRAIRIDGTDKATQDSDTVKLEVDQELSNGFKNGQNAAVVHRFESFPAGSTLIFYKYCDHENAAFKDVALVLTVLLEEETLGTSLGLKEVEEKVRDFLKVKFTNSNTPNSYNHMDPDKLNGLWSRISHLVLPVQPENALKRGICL

[10] = target: Alpha-bungarotoxin (Bungarus multicinctus) (UniProt P60615); assay: compounds binding labelled alpha-BTX control protein – biochemical, small-molecule microarray, Alexa647 label, 635/667 nm fluorescence, artefact control for SMM control protein annotation, profiling panel (AID 1117); settings: alpha-BTX-A647 binding fluorescence, higher = more signal
Sequence of Alpha-bungarotoxin (Bungarus multicinctus) (P60615 whole entry, looked up): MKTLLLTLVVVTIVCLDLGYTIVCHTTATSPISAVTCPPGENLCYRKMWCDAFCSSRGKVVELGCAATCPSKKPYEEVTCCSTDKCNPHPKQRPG

SMILES | composite z-score [1] | z-score [2] | composite z-score [3] | composite z-score [4] | composite z-score [5] | composite z-score [6] | composite z-score [7] | composite z-score [8] | composite z-score [9] | composite z-score [10]
C=CCN(Cc1ccccc1)C(=O)C(c1cccs1)N(C(=O)/C=C\C(=O)O)c1ccc(CCO)cc1 (stereo not given) | -0.325 and -0.505 | 0.0048 and 0.875 | -2.74 and -3.22 | -0.729 and -1 | 0.204 and -0.257 | -0.243 and -0.252 | -0.221 and -0.138 | -0.4 and -0.118 | -0.648 and -0.326 | -1.7 and -1.25
CO[C@H]1COC(=O)CC=C[C@@H](C)COC(=O)[C@H](CCSC)NC(=O)CC=C[C@@H]1C | -0.467 and -0.849 | -0.0216 and -0.567 | 1.6 and 1.71 | -0.957 and -2.78 | -1.75 and -3.46 | -0.136 and -0.197 | -0.138 and -0.34 | -0.385 and -0.754 | 0.995 and 0.363 | -0.933 and -1.69
COC(=O)C1=C(C)N(Cc2ccccc2)C2=C(C(C)=O)[C@H](c3ccccc3)[C@@](O)(C(=O)OC)C(=O)N2[C@@H]1c1ccccc1 | 0.895 and -1.59 | -0.396 and 0.347 | 0.64 and -0.705 | -0.271 and -0.503 | 0.004 and -0.587 | -0.0944 and 0.0102 | 0.151 and -0.0146 | -0.205 and -0.342 | -0.0984 and -0.136 | 0.538 and -0.436
C=CCN(Cc1ccccc1)C(=O)C1N(c2c(Cl)cccc2CO)C(=O)C2C(C(=O)O)C3C=CC21O3 (stereo not given) | -2.6 and -0.99 | -0.431 and -0.961 | -3.36 and -2.65 | -0.998 and -0.846 | 0.686 and 0.031 | -0.215 and -0.291 | -0.221 and -0.0866 | -0.261 and -0.281 | -0.74 and -0.831 | -2.7 and -1.89
COC(=O)[C@@]1(Cc2ccccc2)[C@H]2c3cc(C(=O)N(C)C)n(C[C@H](O)CO)c3C[C@H]2CN1C(=O)c1ccccc1 | 1.13 and -0.569 | -0.38 and -0.668 | -0.724 and 0.396 | 0.205 and 2.39 | 0.696 and 0.624 | -0.0346 and 0.0297 | 1.03 and 0.0469 | 0.373 and 1.04 | 2.36 and 1.1 | -0.33 and 0.13
COC(=O)C1=C2N(Cc3ccccc3)C(C)=C(C(=O)OC)[C@@H](c3ccccc3)N2C(=O)[C@](O)(C(=O)OC)C1 | -0.101 and 0.137 | 0.591 and 0.406 | 0.198 and 0.531 | 0.225 and -0.29 | -0.803 and -0.391 | -0.169 and -0.237 | -0.214 and -0.0914 | -0.18 and 0.162 | -0.203 and 1.01 | 0.661 and 0.171
C=C[C@@H](OC)[C@H](O)c1ccc(OCCO)cc1 | -0.796 and -1.11 | 0.241 and -0.0944 | -1.42 and -0.132 | -1.29 and -0.831 | -0.778 and -0.247 | -0.298 and -0.242 | -0.221 and -0.138 | -0.501 and -0.393 | 0.91 and -0.0877 | -0.7 and -0.37
Cc1ccc(S(=O)(=O)N[C@H]2COC(=O)[C@@H](C)COC(=O)[C@H](C)NC(=O)CC=C[C@H]2C)cc1 | -0.799 | -0.128 | 0.715 | -0.82 | -0.994 | 0.027 | 0.0538 | -0.234 | 1.09 | -0.458
C=CCN(CCCCC)C(=O)C(c1cccs1)N(CCOCCO)C(=O)/C=C\C(=O)O (stereo not given) | -1.74 and -0.0507 | -0.572 and 0.96 | -0.828 and -1.56 | -1.04 and -0.776 | -0.408 and 0.326 | -0.135 and -0.199 | -0.223 and -0.283 | -0.308 and 0.0644 | -0.922 and -0.405 | -0.676 and 1.14
C=CCN(Cc1ccccc1)C(=O)C1N(c2ccc(CCO)cc2)C(=O)C2C(C(=O)O)C3C=CC21O3 (stereo not given) | -0.864 and -3.61 | 0.677 and 0.514 | -2.68 and -3.26 | -0.279 and -1.04 | 0.428 and -0.184 | -0.195 and -0.0792 | 0.149 and -0.0035 | -0.152 and 0.784 | -0.958 and -1.58 | -1.48 and 0.899
COC(=O)C1=C(C)N(Cc2ccccc2)C2=C(C(=O)c3ccccc3)[C@H](c3ccccc3)[C@@](O)(C(=O)OC)C(=O)N2[C@@H]1c1ccccc1 | 1.15 and 0.774 | -2.05 and 0.964 | 0.32 and 0.577 | 0.046 and -0.136 | -0.373 and -0.51 | -0.176 and -0.1 | -0.137 and -0.0626 | -0.31 and 0.0197 | 0.202 and 0.17 | -0.115 and -0.0752
C=CCN(CCCC)C(=O)C1N(c2ccc(CCO)cc2)C(=O)C2C(C(=O)O)C3C=CC21O3 (stereo not given) | -2.07 and -0.32 | -0.213 and 1.02 | -2.86 and -4.53 | -0.828 and -1.3 | 0.33 and 0.554 | -0.221 and -0.296 | 0.0796 and 0.292 | -0.265 and -0.565 | -0.994 and -1 | -0.577 and -1.86
CO[C@H]1COC(=O)[C@H](C)NC(=O)CC=C[C@@H](C)[C@H](OC)COC(=O)CC=C[C@@H]1C | -1.05 | -0.885 | 0.955 | -0.884 | -0.822 | -0.0944 | -0.0337 | -0.198 | 0.169 | -0.0006
CCCCCN1CC=CC23O[C@@H]4C=CCCOC(=O)C4[C@H]2C(=O)N(C(C)CO)[C@@H]3C1=O (stereo not given in full) | 0.439 and 1.12 | -1.79 and 1.05 | -0.151 and -0.907 | -0.858 and 0.167 | -0.707 and -0.806 | -0.357 and -0.28 | -0.223 and -0.0035 | -0.789 and -0.301 | -0.759 and 2.57 | -0.342 and 0.335
COC(=O)C1=C(C)N(Cc2ccccc2)C2=C3C(=O)CCC[C@@H]3[C@@](O)(C(=O)OC)C(=O)N2[C@@H]1c1ccccc1 | -0.0225 and -0.0706 | -0.571 and -2.09 | 0.278 and 0.372 | -0.255 and -0.674 | -0.361 and -0.0671 | -0.144 and -0.0185 | -0.182 and 0.187 | -0.424 and 0.0775 | 0.617 and 0.179 | 0.187 and -0.503
Cc1ccc(S(=O)(=O)OC[C@@H]2CN3[C@@H](CC[C@@H](C)[C@@H]3c3ccc(Br)cc3)C(=O)O2)cc1 | 0.574 and 0.644 | -0.796 and -0.729 | 0.57 and 0.483 | 0.192 and 0.679 | 0.2 and -0.302 | -0.0704 and 0.0194 | -0.237 and -0.16 | -0.172 and -0.0898 | 0.301 and 0.359 | 0.153 and 0.448
C=CCN(Cc1ccccc1)C(=O)C1N(C(C)(C)CO)C(=O)C2C(C(=O)O)C3C=CC21O3 (stereo not given) | -1.71 and -2.2 | -1.39 and 0.81 | -2.75 and -1.49 | -0.23 and -0.697 | 1.19 and 0.132 | -0.202 and -0.224 | -0.138 and -0.206 | 0.196 and -0.47 | 0.148 and -1.17 | -2.89 and -1.25
CC(C)=NOC[C@@H](O)COCc1ccco1 | -1.92 | 0.797 | -0.168 | -0.614 | -0.142 | -0.172 | -0.138 | -0.342 | -0.2 | -1.1
CCCNC(=O)OC[C@H]1O[C@H](CCON=C(C)CCN2CCc3nc(-c4ccccc4)c(-c4ccccc4)cc3C2)C=C[C@@H]1Oc1ccc(OC)cc1 | 0.518 | -3.28 | 0.135 | -0.0233 | -0.0536 | -0.0535 | -0.0299 | -0.321 | 0.32 | 0.316
